About 5,800 (36%) of roughly 16,000 compounds were called active. Roughly 23% stayed inconclusive and do not appear here. Calls come from the whole dose curve; as a rule, active = well fitted curve in the direction sought with a large enough effect; inconclusive = small, poorly fitted or top-dose-only effect, or effect the other way; inactive = no such curve, though single readings can be large or run the other way. The list shows a part of the results.
% is set by controls: 0 for no effect and ±100 for the full control effect.

Sequence of Cytochrome P450 2C19 (Homo sapiens) (P33261 whole entry, looked up): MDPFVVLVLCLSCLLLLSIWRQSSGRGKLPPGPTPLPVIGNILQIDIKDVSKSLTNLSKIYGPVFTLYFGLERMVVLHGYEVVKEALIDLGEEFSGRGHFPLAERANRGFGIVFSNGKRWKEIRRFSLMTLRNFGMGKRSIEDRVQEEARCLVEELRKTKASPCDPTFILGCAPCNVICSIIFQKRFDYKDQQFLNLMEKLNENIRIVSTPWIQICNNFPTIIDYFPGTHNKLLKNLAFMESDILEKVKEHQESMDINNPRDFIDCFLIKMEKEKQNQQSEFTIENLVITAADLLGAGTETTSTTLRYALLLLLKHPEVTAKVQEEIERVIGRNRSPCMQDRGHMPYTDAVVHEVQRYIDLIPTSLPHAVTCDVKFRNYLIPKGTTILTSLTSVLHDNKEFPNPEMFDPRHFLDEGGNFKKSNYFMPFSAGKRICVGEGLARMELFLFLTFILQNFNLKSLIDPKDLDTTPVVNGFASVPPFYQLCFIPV

The test concerns the target Cytochrome P450 2C19 (Homo sapiens) (UniProt P33261). Kind of test: Cytochrome panel assay with activity outcomes. The conditions noted are these: recombinant CYP, pro-luciferin dealkylation, luminescence, p450-cyp2c19; series mostly up to 57.1 µM.
The term AC50 denotes the concentration giving half of the maximal activity seen. Consider `Cc1ccccc1C(=O)N1CCN(c2ccc([N+](=O)[O-])c(N3CCOCC3)c2)CC1`, for which the AC50 was 15.8 µM (active). As to `Cc1cc(NC(=O)c2c(F)cccc2F)n(-c2nc3ccccc3[nH]2)n1`, the half-maximal activity concentration (AC50) was 11.2 µM (active). On the same count and under the same terms, next, `COc1ccc(/C=C/C(=O)Nc2nc(C)cc(C)n2)cc1OC`: “inactive”; `CCc1n[nH]c(=S)n1/N=C/c1ccc2c(c1)OCO2`: “inactive”; `Fc1ccc([C@H]2CCNC[C@H]2COc2ccc3c(c2)OCO3)cc1`: “inactive”. As for `COc1cccc(N(C(=O)Cn2nnc(-c3ccc(C)cc3)n2)C(C(=O)NC(C)(C)C)c2c[nH]c3ccccc23)c1` (configuration not stated), the AC50 is 10 µM (active). On the same count and under the same terms, next, `COc1ccc(-n2ccnc2SCC(=O)Nc2ccccc2)cc1`: 4.47 µM (active); `COc1ccc(CCNc2nc(-c3cccnc3)cs2)cc1OC`: 1.41 µM (active). On the same count and under the same terms, the same measure for `CC(C)NC(=O)N1CC[C@@]2(CCCN(C(=O)c3cccn3C)C2)C1`: “inactive”.

In the case of `Clc1ccccc1-c1cc(NCc2cccnc2)ncn1`, the AC50 entry is “inactive”. Turning to `O=C(N/N=C1/C[C@@H](O)[C@@H](O)[C@@H]2[C@@H]3C(=O)N(Cc4ccccc4)C(=O)[C@H]3CC[C@H]12)OCc1ccccc1`, the activity, negative = inhibition is 0.945% [at 11.4 µM] (inactive). On to `Cn1c(SC2=CS(=O)(=O)c3ccccc32)nc2ccccc21`, for which the concentration at half-maximal activity (AC50) was 17.8 µM (active). In the case of `CCN(CC)CCNc1ccc(CO)c2sc3ccccc3c(=O)c12`, the AC50 entry was “inactive”. Same read-out and setting: next, `CCNc1ncc2nc(-c3cn(C)c4ccccc34)c(=O)n(C)c2n1`: “inactive”; `CCOCCCNC(=O)CCS(=O)(=O)Cc1ccc(C)cc1`: “inactive”; `Cc1nn(S(=O)(=O)c2cccs2)c(C)c1Sc1ccc([N+](=O)[O-])cc1`: 0.562 µM (active). On to `NCCCCNS(=O)(=O)c1cccc2c(Cl)cccc12`, for which the AC50 was 0.1 µM (active).

With `Cc1cc(C(C)(C)C)cc(C)c1CC1=NCCN1`, the AC50 result is “inactive”. On the same count and under the same terms, the same measure for `CCOC(=O)C1=C(C)N=C2SC(C(=O)OC)=CC(=O)N2C1c1ccc(F)cc1` (configuration not stated): 1.26 µM (active).

On to `CC(=O)N1CCC2(CCN(Cc3ccccc3)CC2)CC1`, for which the AC50 entry is “inactive”. Still for that read-out and setting: next, `Cc1cnc(CNc2cc(-c3ccc(C(=O)N(C)C)cc3)ncn2)cn1`: “inactive”. Consider `N[C@@H](Cc1[nH]nc2ccccc12)C(=O)O`, for which the activity, negative = inhibition is 2.15% [at 11.4 µM] (inactive).

With `O=c1c(-c2ccc(F)cc2)nc2cncnc2n1-c1ccccc1`, the AC50 entry was “inactive”. The same measure, in the same setting: next, `O=C(O)Cc1cc(I)c(Oc2ccc(O)c(I)c2)c(I)c1`: “inactive”; `Cn1c(CCNC(=O)c2ccccc2Cl)n[nH]c1=S`: “inactive”; `Cc1c(Cl)c([N+](=O)[O-])nn1Cc1ccc(C(=O)N/N=C\c2cccc(Br)c2)o1`: 1.12 µM (active). On the same count and under the same terms, next, `CC(=O)NCCNc1nc(-c2ccccc2C(F)(F)F)nc2ccccc12`: “inactive”. On to `N=c1nc(N2CCCCC2)cc(N)n1O`, for which the AC50 result was “inactive”. As to `OCCNCCCOc1cccc(Cl)c1Cl`, the AC50 was 3.98 µM (active). In the case of `COC(=O)c1cc2c(ccn2-c2ccc(F)cc2)n1C(C)C`, the AC50 was 2 µM (active). As to `COc1cc(NC(=S)Nc2ccc(S(=O)(=O)N3CCOCC3)cc2)cc(OC)c1OC`, the AC50 was 10 µM (active).

Regarding `CC(=O)OC[C@H]1O[C@@H](O/N=C(\C)CCC(=O)OC[C@@H]2O[C@H](C#Cc3ccccc3)C=C[C@@H]2Oc2ccc(C)cc2)[C@H](OC(C)=O)[C@@H](OC(C)=O)[C@H]1OC(C)=O`, the activity, negative = inhibition is -18.3% [at 11.4 µM] (inactive). Turning to `O=S(=O)(Nc1ccc2c(c1)OCCO2)c1cccc2cccnc12`, the AC50 is 3.55 µM (active). For the molecule `O=C(c1cccc(F)c1)N1CCC2(CCCN(Cc3ccccc3)C2)CC1`, the AC50 entry was “inactive”.

On to `O=C(Nc1ccc(Cl)cc1)NC1CCCCC1`, for which the AC50 was 8.91 µM (active). Still for that read-out and setting: the same measure for `CCCOc1ccccc1-c1nc2n[nH]nc2c(=O)[nH]1`: “inactive”. The same measure, in the same setting: next, `CSc1nnc(-c2ccc(Cl)cc2Cl)o1`: 25.1 µM (active); `C=CC(C)(C)c1[nH]c2ccccc2c1C1=C(O)C(=O)C(c2c[nH]c3c(CC=C(C)C)cccc23)=C(O)C1=O`: 1.26 µM (active).

Turning to `CCOc1cc(CC(=O)N[C@@H](CC(C)C)c2ccccc2N2CCCCC2)ccc1C(=O)O`, the AC50 result was “inactive”. Still for that read-out and setting: the same measure for `Cc1cc2ccccc2c(=O)n1CC(=O)NCC(=O)N1CCCC1`: “inactive”; for `CN(C)c1ccc(-c2nc(Nc3ccncc3)c3ccccc3n2)cc1`: 10 µM (active). With `CN(Cc1ccco1)c1ncncc1-c1ccccc1Cl`, the AC50 is 0.794 µM (active). `CN(CC(=O)Nc1ccc(F)c(F)c1)S(=O)(=O)c1cccc2nsnc12`: the AC50 was 3.55 µM (active). In the case of `COC(=O)N1CC(=O)N(OC)C1c1ccc(Cl)cc1Cl` (configuration not stated), the half-maximal activity concentration (AC50) was 5.62 µM (active). Same read-out and setting: next, `COc1ncc2nc(CCc3ccccc3)c(=O)n(CCc3ccccc3)c2n1`: 7.94 µM (active). As to `CCc1ccc(C(=O)N2CCC(c3nc4ccccc4s3)CC2)cc1`, the AC50 is 14.1 µM (active). On the same count and under the same terms, next, `CC(=O)c1ccc(NC(=O)C2(c3ccccc3)CCOCC2)cc1`: 14.1 µM (active).

Turning to `CN1CCCN([C@@H](c2ccccc2)c2ccc(Cl)cc2)CC1`, the AC50 result was “inactive”. Take `Cn1c(=O)c2[nH]c(CCC(=O)O)nc2n(C)c1=O`: the activity, negative = inhibition was 12% [at 11.4 µM] (inactive). As for `CN(C)CCNS(=O)(=O)N(C)C`, the activity, negative = inhibition was 0.116% [at 11.4 µM] (inactive). Take `N#CC(=C(/N)Sc1ccccc1N)/C(C#N)=C(/N)Sc1ccccc1N`: the AC50 entry was “inactive”. The same measure, in the same setting: the same measure for `CCCN1C(=O)/C(=C/c2ccc(C)s2)SC1=Nc1ccc(OC)cc1`: 11.2 µM (active); for `O=C(NCc1cccnc1)c1sc2cc(Cl)ccc2c1Cl`: 2 µM (active). Same read-out and setting: the same measure for `Cc1ccc(NC(=S)NCCN2CCOCC2)cc1C`: 5.01 µM (active).

Take `Cc1noc(C)c1C(=O)N1CCC2(CCCN(C(c3ccccc3)c3ccccc3)C2)CC1`: the AC50 result is “inactive”. For the molecule `Clc1ccc(CO[C@@H](Cn2ccnc2)c2ccc(Cl)cc2Cl)cc1`, the AC50 was 0.0631 µM (active). In the case of `CC(=O)NCCNc1ncncc1-c1ccccc1C`, the AC50 entry was “inactive”.

Regarding `Cn1c(=O)c2[nH]c(CCS)nc2n(C)c1=O`, the activity, negative = inhibition was -13.4% [at 11.4 µM] (inactive).

Turning to `Cc1ccc(C2(C)NC(=O)N(CC(=O)Nc3cc(C)on3)C2=O)cc1` (configuration not stated), the AC50 result is “inactive”. `CC[N+](CC)(CC)CC(=O)Nc1c(C)cccc1C`: the AC50 result is “inactive”. The same measure, in the same setting: the same measure for `Cc1ccc(CN(C(=O)c2cc3ccccc3oc2=O)C2CCS(=O)(=O)C2)cc1` (configuration not stated): 14.1 µM (active); for `O=C(C[C@@H]1C=Cc2ccccc2N1C(=O)c1ccccc1)c1ccccc1`: 0.501 µM (active); for `CC(C)Cn1c(SCC(=O)c2c(N)n(C)c(=O)n(C)c2=O)nc2ccccc21`: 7.94 µM (active). On to `O=C(O)c1ccc(SSc2ccc(C(=O)O)cn2)nc1`, for which the AC50 is 2.51 µM (active). In the case of `COc1ccc(-n2c(C)n[nH]c2=O)cc1`, the AC50 result is “inactive”.

`Cc1nc2cnc(N3CCOCC3)nc2n(Cc2cccs2)c1=O`: the AC50 entry is “inactive”. On to `Cc1ccc2c(c1)nnn2C1CCN(CC(=O)N2c3ccccc3CC2C)CC1` (configuration not stated), for which the half-maximal activity concentration (AC50) was 10 µM (active).

Regarding `CCCCNC(=O)[C@@H]1Cc2ccccc2N1C(=O)[C@H](N)CC`, the AC50 entry is “inactive”.

In the case of `O=C(O)[C@@H]1[C@@H]2C[C@@H]3[C@@H](OC(=O)[C@@H]31)[C@H]2Br`, the activity, negative = inhibition was -11.8% [at 11.4 µM] (inactive). For `C=CCNC(=O)c1cccn1-c1ccsc1C(=O)OC`, the AC50 result was “inactive”.

Take `Cc1ccc2c(c1)/C(=N/OC(=O)c1ccc(F)cc1)CCS2`: the AC50 entry is “inactive”. As for `CCC/C=C(\CCC)C(NS(=O)(=O)c1cccc2cccnc12)c1ccc(C(=O)OC)cc1` (configuration not stated), the AC50 is 3.16 µM (active). As to `O=C(O)c1nn(-c2ccccc2-c2n[nH]c(=O)[nH]c2=O)c(=O)[nH]c1=O`, the activity, negative = inhibition was 20.9% [at 11.4 µM] (inactive). For `C=CCSc1nc2ccccc2c(=O)n1Cc1ccco1`, the AC50 is 1 µM (active). For `CC1(C)CCC=[N+]1[O-]`, the AC50 entry was “inactive”.

Consider `CC(=O)Nc1cccc(NC(=O)C2CCCN2C(=O)Nc2ccccc2C)c1` (configuration not stated), for which the AC50 result is “inactive”. On the same count and under the same terms, the same measure for `Cc1ccc(C(=O)/C=C/c2c[nH]c3ccccc23)cc1`: 3.55 µM (active).

For `Cc1nc([N+](=O)[O-])c(N2CCN(C)CC2)n1Cc1ccccc1`, the AC50 result is “inactive”. For `CCOC(=O)Nc1ccc2c(c1)N(C(=O)CCN1CCOCC1)c1ccccc1S2`, the AC50 result is “inactive”. Still for that read-out and setting: next, `C/C(=C\C(=O)c1ccc(Cl)cc1)NCc1ccc2c(c1)OCO2`: 2.51 µM (active); `CCc1nc(SCC(=O)N2CCCc3ccccc32)c2oc3ccccc3c2n1`: 3.98 µM (active); `O=C(CS(=O)c1cccc(C(F)(F)F)c1)Nc1ccccc1Cl` (configuration not stated): 2.82 µM (active). As to `Cc1ccc(S(=O)(=O)N(C)c2cc(S(=O)(=O)N3CCC(C)CC3)c(C)cc2C)cc1`, the AC50 is 3.16 µM (active). Consider `C[C@@H](NCc1cc(Br)cc2[nH]c(=O)c(=O)[nH]c12)P(=O)(O)O`, for which the AC50 result is “inactive”.

Turning to `Clc1ccccc1-c1nc(NC2CCNCC2)c2ccccc2n1`, the AC50 entry was “inactive”. Same read-out and setting: next, `CCC(=O)NC(NC(=O)CC)C(Cl)Cl`: “inactive”; `CS(=O)(=O)N1CCC2(CC1)CN(C(=O)Nc1ccccc1)C2`: “inactive”. The same measure, in the same setting: the same measure for `Cc1ccccc1Oc1ncnc2oc(-c3ccccc3)cc12`: 3.98 µM (active); for `COc1ccc2c(C=Nc3c(C)n(C)n(-c4ccccc4)c3=O)c(O)n(Cc3ccco3)c(=O)c2c1`: 10 µM (active).

For the molecule `COc1cccc(Cn2c(=O)c(-c3cccs3)nc3cnc(N4CCN(C)CC4)nc32)c1`, the AC50 result was “inactive”.

For `Cc1ccc(C(=O)O)cc1N1C(=O)c2cccc3cc(Br)cc(c23)C1=O`, the AC50 was 14.1 µM (active). Take `N=C(N)SCCSC(=N)N`: the activity, negative = inhibition was 2.37% [at 11.4 µM] (inactive).

Consider `Cc1cc(C)c(S(=O)(=O)Nc2ccccc2C(F)(F)F)c(C)c1`, for which the AC50 was 0.1 µM (active). Same read-out and setting: the same measure for `COc1ncc2nc(-c3cccs3)c(=O)n(-c3ccccc3)c2n1`: “inactive”; for `CC(=O)c1ccc(OC(=O)C2c3ccccc3Oc3ccccc32)cc1`: 25.1 µM (active). Still for that read-out and setting: next, `COC(=O)[C@@H]1[C@@H]2C[C@H]3c4[nH]c5cc(OC)ccc5c4CCN3C[C@@H]2C[C@H](OC(=O)c2cc(OC)c(OC)c(OC)c2)[C@H]1OC`: “inactive”; `Cn1c(=O)c2cc(S(=O)(=O)NCCC(=O)Nc3ccc(Cl)cc3)ccc2n(C)c1=O`: “inactive”. On the same count and under the same terms, the same measure for `CC1(C)CC(=O)C2=C(C1)Oc1nc3ccccc3cc1C2C(C#N)C#N` (configuration not stated): “inactive”. Regarding `CS(=O)(=O)N1CCC[C@@]2(CCN(C(=O)Nc3cccc(F)c3)C2)C1`, the AC50 result was “inactive”.

Take `CCc1cc2c(NCc3ccco3)ncnc2s1`: the AC50 is 4.47 µM (active). Regarding `CCc1cc2c(NCCO)ncnc2s1`, the AC50 result was “inactive”. In the case of `CCc1cc2c(=O)[nH]cnc2s1`, the AC50 entry is “inactive”.
